# Inconclusive results are not listed. Activity calls are given as the source filed them. The calls were made as follows, unless noted: active = hit-call score of the fitted dose curve at least 0.9, where 1 is the maximum; inconclusive = response in the unintended direction; inactive = score below 0.9.
# What was measured:
# [1] = tested on: Brachyury (BRA) Protein Expression, Deisenroth Lab, TBXT (gene 6862); assay: CCTE_Deisenroth_DEVTOX-GLR_legacy_Bra: (Legacy) CCTE's DevTox GLR-Endo Assay Evaluation of Brachyury (BRA) Protein Expression, Deisenroth Lab (AID 2284329; active = hit-call score of the fitted dose curve at least 0.9, where 1 is the maximum; inactive = score below 0.9)
# In short: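 High-content imaging of fixed RUES2-GLR cells after a 48-hour differentiation with two compound exposures yields percent cells whose Bra signal exceeds pluripotent control median by 5x BMAD; values are baseline-corrected to DMSO.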
# [2] = CCTE_Deisenroth_DEVTOX-GLR_legacy_CellCount: (Legacy) Viability Assessment in CCTE's DevTox GLR-Endo Assay, Deisenroth Lab (AID 2284331; active = hit-call score of the fitted dose curve at least 0.9, where 1 is the maximum; inactive = score below 0.9); details: actives raise or lower the signal
# In short: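 Nuclei count by fluorescence high-content imaging (5 fields/well) after 48 h differentiation of RUES2-GLR cells. Two exposures, 24 h apart; 1 nM - 200 uM series; n=4. Bidirectional fit vs DMSO.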
# [3] = TAMU_PeakParms_SingleDonor1434_Asystole: Texas A&M University (TAMU) 1.5-hr Human Induced Pluripotent Stem Cell (iPSC)-derived Cardiomyocytes Calcium (Ca+2) Flux Assay for Cardiotoxicity: Asystole (quiescence of beating) (AID 2284328)
# In short: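 Human iPSC-derived cardiomyocytes (donor 1434) were exposed to 0.2, 1, 10 and 100 uM compound in 0.5% DMSO for 90 min at 37C. Ca2+-dye fluorescence gave average peak frequency; POD is EC95, a 95% beat-rate drop versus DMSO.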
# [4] = VALA_MIGHUV2_CellCount: Viability Assessment in the VALA Sciences human Umbilical Vein Endothelial Cell Migration (MIGHUV) Assay, Area of Scratch Wound after Recovery (AID 2284314)
# In short: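 Viability read-out: Hoechst-stained nuclei counted by fluorescence imaging after a 24 h recovery period in fixed, scratched HUVEC plates. Compound was dosed within 30 min of scratching at six concentrations (triplicate); DMSO at 0.1 % served as baseline.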
# [5] = VALA_TUBHUV_Antagonist_TubuleLength: VALA Sciences human Umbilical Vein Endothelial Tubule Formation (TUBHUV) Antagonism Assay (AID 2284325)
# In short: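 Tubule length was imaged via CD31 immunofluorescence after a further 3-day compound exposure in 10 ng/ml VEGF, following 3-day pre-culture of HUVEC with HDF at 1:3. Vehicle 0.1% DMSO; suramin (100 uM) inhibition control.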
# [6] = VALA_TUBHUV_Agonist_TubuleLength: VALA Sciences human Umbilical Vein Endothelial Tubule Formation (TUBHUV) Agonism Assay (AID 2284337)
# In short: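 Tubule length quantified by CD31 immunofluorescence imaging after fixation. HUVEC-HDF co-cultures (1:3) pre-grown 3 days with 10 ng/ml VEGF, then dosed 3 days in VEGF medium; 0.1 % DMSO vehicle baseline.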
# [7] = VALA_TUBIPS_Agonist_CellCount: Viability Assessment in the VALA Sciences human iPS-derived Endothelial Tubule Formation (TUBIPS) Agonism Assay (AID 2284338)
# Method: VALA_TUBIPS_Agonist is a cell-based, multiplexed assay that uses human iPS-derived endothelial cells (iPSC). Measurements were taken 72 hours after chemical dosing in a 96-well plate.VALA_TUBIPS_Agonist_CellCount is the one of two assay components measured from the VALA_TUBIPS_Agonist assay. It is designed to make measurements of viability, a form of viability reporter, as detected with fluorescence intensity signals by HCS Fluorescent Imaging technology. Data from the assay component VALA_TUBIPS_Agonist_CellCount was analyzed at the endpoint, VALA_TUBIPS_Agonist_CellCount, in the positive analysis fitting direction relative to DMSO as the negative control and baseline of activity. Using a type of viability reporter, loss-of-signal activity can be used to understand viability. To generalize the intended target to other relatable targets, this assay endpoint is annotated to the cell cycle intended target family, where the subfamily is cell count.
# […]
# [8] = CCTE_Deisenroth_5AR_NBTE_donor: CCTE's 5alpha-reductase NanoBRET Target Engagement Assay […], Deisenroth Lab (AID 2284319; active = hit-call score of the fitted dose curve at least 0.9, where 1 is the maximum; inactive = score below 0.9); details: actives raise or lower the signal
# In short: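 Donor NanoLuc luminescence at 460-20 nm is the read-out, serving artifact detection. Transiently expressed SRD5A2-NanoLuc in HEK293T; 5 h total chemical exposure, testosterone tracer added for the final 2 h; fitting bidirectional relative to DMSO baseline.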
# [9] = CCTE_Deisenroth_5AR_NBTE_acceptor: CCTE's 5alpha-reductase NanoBRET Target Engagement Assay - Autofluorescence Screen, Deisenroth Lab (AID 2284321; active = hit-call score of the fitted dose curve at least 0.9, where 1 is the maximum; inactive = score below 0.9;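 also: compound fluorescence in the acceptor channel under 460 nm excitation flags autofluorescence artifacts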); details: actives raise or lower the signal
# In short: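 Using three independent plate-reader runs, nominal 100 uM chemicals were checked for intrinsic fluorescence (ex 460 nm). DMSO defined the baseline for bidirectional fitting.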
# SRD5A2 (gene 6716) = assay: CCTE_Deisenroth_5AR_NBTE_ratio: CCTE's 5alpha-reductase NanoBRET Target Engagement Assay - Ratio, Deisenroth Lab (AID 2284322; active = hit-call score of the fitted dose curve at least 0.9, where 1 is the maximum; inactive = score below 0.9); details: actives raise or lower the signal
# In short: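 SRD5A2-NanoLuc HEK293T; cmpd 10 nM-29.9 uM, 3 h preinc + testosterone tracer 2 h; NanoBRET ratio 650/460; bidirectional fit vs DMSO.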
# IYD (gene 389434) = assay: CCTE_GLTED_hIYD: CCTE's human Iodotyrosine Deiodinase (xIYD) Inhibition Assay, Great Lakes Toxicology and Ecology Division (GLTED) Lab (AID 2284317);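 also: cell-free human IYD enzyme made in baculovirus insect cells; iodide freed from monoiodotyrosine measured by cerium arsenite color change at 420 nm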
# In short: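 Iodide liberated from monoiodotyrosine by baculovirus-expressed human IYD over 3 h was determined colorimetrically (Sandell-Kolthoff, 420 nm) after Dowex separation; inhibition is loss of signal versus DMSO.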
# [10] = VALA_MIGHUV2_Bcatenin: VALA Sciences human Umbilical Vein Endothelial Cell Migration (MIGHUV) Assay, Nuclear Translocation of beta-Catenin after Recovery (AID 2284315)
# In short: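 Nuclear beta-catenin imaged by immunofluorescence with Hoechst counterstain in fixed HUVEC, 24 h after scratch wounding and chemical addition. Six-point concentration-response in triplicate; activity scored as signal increase over 0.1% DMSO vehicle.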
# [11] = VALA_MIGHUV2_WoundArea: VALA Sciences human Umbilical Vein Endothelial Cell Migration (MIGHUV) Assay, Area of Scratch Wound after Recovery (AID 2284316)
# In short: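 Wound-area endpoint read by fluorescence imaging of Hoechst-stained nuclei after a 24 h recovery period following scratch of HUVEC monolayers (9000 cells/well). Chemicals dosed within 30 min post-scratch, triplicate 6-point series, 0.1% DMSO vehicle; Cytochalasin D positive control.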
# [12] = VALA_TUBIPS_Antagonist_CellCount: Viability Assessment in the VALA Sciences human iPS-derived Endothelial Tubule Formation (TUBIPS) Antagonism Assay (AID 2284335)
# [13] = VALA_MIGHUV1_ScratchOnly_WoundArea: VALA Sciences human Umbilical Vein Endothelial Cell Migration (MIGHUV) Assay, Area of Scratch Wound Inhibited Recovery (AID 2284336)
# In short: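 Wound area remaining after 24 h recovery imaged by Hoechst nuclear fluorescence in scratched HUVEC cultures, chemicals added within 30 min of scratching across a 6-point series. Gain of signal fitted against 0.1% DMSO; cytochalasin D positive control.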
# [14] = IUF_NPC2-5_viability_120hr: Viability Assessment at 120 hours in the Leibniz Research Institute for Environmental Medicine (IUF) Neural Progenitor Cell Migration and Differentiation Assay (NPC2-5) (AID 2284312; active = hit-call score of the fitted dose curve at least 0.9, where 1 is the maximum; inactive = score below 0.9)
# In short: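 Human fetal (GW 16-19) neural progenitor spheres of 0.3 mm were plated on poly-D-lysine/laminin in N2 differentiation medium and exposed from day 0 for 120 h, with half-medium refresh at day 3. Viability was read as alamar blue resazurin-to-resorufin fluorescence against DMSO.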
# [15] = CCTE_Mundy_HCI_iCellGluta_NOG_NeuriteLength: CCTE's Neurite Outgrowth Assay in iCellGluta cells for Neurite Length, Mundy Lab (AID 2284318)
# In short: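 Automated high-content imaging of betaIII-tubulin (Alexa Fluor-488) and Hoechst-stained cells gave neurite length, normalized to the DMSO baseline.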
# [16] = IUF_NPC1_cytotoxicity_72hr: Cytotoxicity Assessment at 72 hours in the Leibniz Research Institute for Environmental Medicine (IUF) Neural Progenitor Cell Proliferation Assay (NPC1) (AID 2284332);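 also: rising LDH signal means more cytotoxicity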
# In short: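 Readout is fluorescence from LDH-dependent resazurin conversion, sampled from culture medium after compound contact lasting 72 h. Each well holds one 0.25-0.35 mm human progenitor sphere kept at 37C, 5% CO2 with EGF and FGF.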
# [17] = VALA_TUBIPS_Antagonist_TubuleLength: VALA Sciences human iPS-derived Endothelial Tubule Formation (TUBIPS) Antagonist Assay (AID 2284313)
# In short: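 Tubule length was quantified by high-content imaging of CD31- and nuclear-stained cells, with 0.1% DMSO as neutral and 100 uM suramin as inhibition control. Compounds were applied for 3 days, in 10 ng/ml VEGF, to cultures pre-grown 3 days.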
# [18] = VALA_MIGHUV1_ScratchOnly_CellCount: Viability Assessment in the VALA Sciences human Umbilical Vein Endothelial Cell Migration (MIGHUV) Assay, Scratch Wound Inhibited Recovery (AID 2284327)
# In short: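 Hoechst-stained nuclei in the scratch wound were counted by high-content imaging after a 24 h recovery period. Scratched HUVEC monolayers received 6-point concentration series, triplicate, in 0.1% DMSO, fit against DMSO.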
smiles,measurement,setting,value
O=C(O)c1cccnc1,outcome,[1],inactive
same,outcome,[2],inactive
Nc1nc(=S)c2[nH]cnc2[nH]1,outcome,[3],inactive
CCCCC(CC)COP(=O)(OCC(CC)CCCC)OCC(CC)CCCC (stereo unspecified),outcome,[4],inactive
same,AC50,[5],10 µM (active)
same,outcome,[6],inactive
same,AC50,[7],0.00227 µM (active)
O=C(O)c1[nH]n(-c2ccc(S(=O)(=O)O)cc2)c(=O)c1N=Nc1ccc(S(=O)(=O)O)cc1,AC50,[8],35 µM (active)
same,outcome,[9],inactive
same,AC50,SRD5A2 (gene 6716),57.5 µM (active)
S=c1[nH]c2ccccc2s1,outcome,IYD (gene 389434),inactive
O=C1OC(c2ccc(O)cc2)(c2ccc(O)cc2)c2ccccc21,outcome,[10],inactive
same,outcome,[11],inactive
same,outcome,[8],inactive
same,outcome,[9],inactive
same,AC50,SRD5A2 (gene 6716),50 µM (active)
same,AC50,[5],50 µM (active)
same,outcome,[12],inactive
same,AC50,[13],75.4 µM (active)
same,outcome,[7],inactive
CCCCC(CC)COC(=O)CCCCCCCC(=O)OCC(CC)CCCC (stereo unspecified),outcome,[8],inactive
same,outcome,[9],inactive
same,outcome,SRD5A2 (gene 6716),inactive
CCc1nc(N)nc(N)c1-c1ccc(Cl)cc1,outcome,[3],inactive
OCC(O)CO,outcome,[14],inactive
same,outcome,[15],inactive
same,outcome,[16],inactive
O=C1c2c(O)cccc2Cc2cccc(O)c21,outcome,[8],inactive
same,outcome,[9],inactive
same,AC50,SRD5A2 (gene 6716),75.5 µM (active)
CN(C)CCCN1c2ccccc2Sc2ccc(Cl)cc21,AC50,[14],10.9 µM (active)
O=C(O)CC(O)(CC(=O)O)C(=O)O,outcome,[3],inactive
O=Cc1ccccc1C=O,AC50,IYD (gene 389434),60.2 µM (active)
CCN(CC)CCOc1ccc(C(=C(Cl)c2ccccc2)c2ccccc2)cc1,AC50,IYD (gene 389434),16 µM (active)
same,outcome,[8],inactive
same,outcome,[9],inactive
same,outcome,SRD5A2 (gene 6716),inactive
C/C=C/C=C/C(=O)O,outcome,[8],inactive
same,outcome,[9],inactive
same,outcome,SRD5A2 (gene 6716),inactive
CC(=O)CC(c1ccccc1)c1c(O)c2ccccc2oc1=O (stereo unspecified),outcome,[14],inactive
same,outcome,[15],inactive
same,outcome,[1],inactive
same,outcome,[2],inactive
same,outcome,[16],inactive
Cc1c(C)c2c(c(C)c1O)CCC(C)(COc1ccc(CC3SC(=O)NC3=O)cc1)O2 (stereo unspecified),AC50,IYD (gene 389434),94.7 µM (active)
same,outcome,[8],inactive
same,outcome,[9],inactive
same,AC50,SRD5A2 (gene 6716),29.7 µM (active)
Cc1cn([C@H]2C=C[C@@H](CO)O2)c(=O)[nH]c1=O,outcome,[1],inactive
same,outcome,[2],inactive
O=C1NC(=O)C(c2ccccc2)(c2ccccc2)N1,outcome,[14],inactive
same,outcome,[2],inactive
same,outcome,[16],inactive
Nc1nc(Cl)nc2c1ncn2[C@H]1C[C@H](O)[C@@H](CO)O1,AC50,[17],1.78 µM (active)
same,AC50,[4],2.48 µM (active)
same,outcome,[10],inactive
same,AC50,[11],28.9 µM (active)
same,AC50,[5],0.703 µM (active)
same,AC50,[12],0.956 µM (active)
same,AC50,[13],23.2 µM (active)
same,AC50,[6],15.2 µM (active)
same,AC50,[7],0.23 µM (active)
COC(=O)[C@H]1[C@H]2C[C@@H]3c4[nH]c5cc(OC)ccc5c4CCN3C[C@H]2C[C@@H](OC(=O)c2cc(OC)c(OC)c(OC)c2)[C@@H]1OC,outcome,[4],inactive
same,outcome,[11],inactive
same,AC50,[5],84.3 µM (active)
same,outcome,[18],inactive
same,outcome,[3],inactive
same,outcome,[12],inactive
same,outcome,[13],inactive
same,outcome,[6],inactive
same,outcome,[7],inactive
CCCCCCCCCCCCCCOS(=O)(=O)O,AC50,IYD (gene 389434),29.6 µM (active)
same,outcome,[8],inactive
same,outcome,[9],inactive
same,AC50,SRD5A2 (gene 6716),26.1 µM (active)
Cc1ccc(-c2cc(C(F)(F)F)nn2-c2ccc(S(N)(=O)=O)cc2)cc1,outcome,[4],inactive
same,outcome,[11],inactive
same,outcome,[12],inactive
same,outcome,[13],inactive
same,outcome,[7],inactive

# Source: PubChem BioAssay (EPA / NIEHS)
